Experimental data reported in PubChem BioAssay AID624405 (Broad Institute, 2012).
Among all 1,900 compounds or so, about 250 (13%) were called active. Not shown: some 4% with an inconclusive outcome. These entries were drawn from the full list. Measured potencies and affinities stand elsewhere. A number with no mark means an inactive call.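 Rule for the calls: active = fitted curve reaches 40% rescue activity at or below the top valid dose, in every test run; inconclusive = test runs disagree, some active and some inactive; inactive = every run misses the threshold or moves the wrong way.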

Assay: suppressors of statin myotoxicity in myotubes, dose response, cell-based, C2C12 myotubes, ATP luminescence, cherry pick (AID 624405);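 note: myotubes are challenged with simvastatin at 10 µM to lower ATP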
Details: C2C12 myotubes + simvastatin, 48 h, scaled: DMSO wells 0, geranylgeraniol wells 100; series mostly up to 19.5 µM; rescue activity (ATP increase): at the top concentration
With `COc1ccc2cc(C(=O)O)n(CC(=O)c3ccccc3)c2c1` the “rescue activity (ATP increase)” value was 25.9%.
With `COc1ccc(NC(=O)CSc2nnc(-c3ccccc3Cl)n2Cc2ccco2)c(OC)c1` the “rescue activity (ATP increase)” value was 13.5%.
In the case of `CCC(CC)C(=O)c1c[nH]c(C(=O)NCC2CCCO2)c1` (stereo not given), the “rescue activity (ATP increase)” value is reported as 8.18%.
For `CN1C[C@H]2[C@@H](c3ccccc31)[C@H](CO)N2Cc1ccccc1`, the “rescue activity (ATP increase)” value was 1.69%.
For `O=C(c1ccc(F)cc1)N1CCC(N2CCCCCC2)CC1`, the “rescue activity (ATP increase)” value was -15.7%.
With `CCc1cccc(NS(=O)(=O)c2ccc(-n3cccn3)cc2)c1` the “rescue activity (ATP increase)” value was 37.6%.
With `Cc1ccc(C)c(NS(=O)(=O)c2ccc(-n3cccn3)cc2)c1` the “rescue activity (ATP increase)” value was 31.4%.
For `Cc1ccc(NS(=O)(=O)c2ccc(-n3cccn3)cc2)cc1Cl`, the “rescue activity (ATP increase)” value was 17.5%.
In the case of `CC(C)c1ccc(NS(=O)(=O)c2ccc(-n3cccn3)cc2)cc1`, the “rescue activity (ATP increase)” value is reported as 7.18%.
With `COc1ccc(C#Cc2cnc3c(c2)C(=O)N([C@H](C)CO)C[C@H](C)[C@@H](CN(C)C(=O)Nc2cccc(OC)c2)O3)cc1` the “rescue activity (ATP increase)” value was 32.5%.
With `COc1cc(C(=O)OCCN2CCOCC2)ccc1O` the “rescue activity (ATP increase)” value was 0.799%.
In the case of `C[C@@H]1CN([C@@H](C)CO)C(=O)c2cccc(NC(=O)C3CCCCC3)c2O[C@@H]1CN(C)S(=O)(=O)c1ccc(Cl)cc1`, the “rescue activity (ATP increase)” value is reported as 6.54%.
For `C[C@H](CO)N1C[C@H](C)[C@H](CN(C)S(C)(=O)=O)OCCCC[C@H](C)Oc2ccc(NS(=O)(=O)c3ccc(F)cc3)cc2C1=O`, the “rescue activity (ATP increase)” value was 20%.
With `COc1ccc(-c2cnc3c(c2)C(=O)N([C@H](C)CO)C[C@H](C)[C@H](CN(C)S(=O)(=O)c2ccc(F)cc2)O3)cc1` the “rescue activity (ATP increase)” value was 22.4%.
With `Cc1[nH]nc2c1C(c1ccsc1)C(C#N)=C(N)O2` (stereo not given) the “rescue activity (ATP increase)” value was 15.8%.
In the case of `OC[C@H]1[C@H]2c3ccccc3NC[C@H]2N1Cc1ccccc1Cl`, the “rescue activity (ATP increase)” value is reported as -8.25%.
For `CCC(CC)C(=O)Nc1cccc(/C(C)=N/NC(=O)c2ccccc2Cl)c1`, the “rescue activity (ATP increase)” value was -38.2%.
For `COc1cc(OC)cc(C(=O)Nc2ccccc2C(=O)N2CCCC2)c1`, the “rescue activity (ATP increase)” value was 4.03%.
In the case of `O=C(NCc1ccncc1)Nc1ccccc1Cl`, the “rescue activity (ATP increase)” value is reported as 3.84%.
In the case of `C[C@@H]1CN([C@@H](C)CO)C(=O)Cc2cc(NS(=O)(=O)c3ccc(Cl)cc3)ccc2O[C@@H]1CN(C)Cc1ccc(C(F)(F)F)cc1`, the “rescue activity (ATP increase)” value is reported as 7.12%.
For `C[C@@H]1CN([C@@H](C)CO)C(=O)c2cccc(NS(=O)(=O)c3ccccc3)c2O[C@@H]1CN(C)S(=O)(=O)c1cccs1`, the “rescue activity (ATP increase)” value was 25.9%.
In the case of `O=C(Cn1cnc2c(nnn2Cc2ccc(F)cc2)c1=O)NC1CCCC1`, the “rescue activity (ATP increase)” value is reported as -82.2% [at 10 µM].
For `O=C1c2ccccc2NC(c2cccc(F)c2)N1Cc1ccco1` (stereo not given), the “rescue activity (ATP increase)” value was 16.9%.
With `C[C@H](CO)N1C[C@H](C)[C@@H](CN(C)S(=O)(=O)c2cccs2)OCCCC[C@H](C)Oc2ccc(NC(=O)Nc3ccc(F)cc3)cc2C1=O` the “rescue activity (ATP increase)” value was -8.95%.
In the case of `CCc1ccc(C(O)(CC(C)C)C(CN2CCOCC2)c2ccccc2)cc1` (stereo not given), the “rescue activity (ATP increase)” value is reported as 30.6%.
